Each structure is given as a SMILES string. The panel holds about 83,000 compounds, 20% with a hit somewhere; the sample as a whole holds those more often.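 Compound tested at a single concentration for 48 hours in 96-well plates; a percent growth value below 10 was scored as active.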 A number with no mark means an inactive call. Active and inactive are the calls of the source.

Among the test systems are HCT-15 colon; HT29 colon; SNB-75 CNS; SNB-19 CNS; U251 CNS; PC-3 prostate; SK-MEL-5 melanoma; UACC-62 melanoma; LOX IMVI melanoma; SK-MEL-28 melanoma; SK-MEL-2 melanoma; EKVX NSCLC; SN12C renal; UO-31 renal; TK-10 renal; ACHN renal; CAKI-1 renal; CCRF-CEM leukemia; MOLT-4 leukemia; A498 renal.
Common to all, as to assay: NCI-60 one-dose screen, 48 h (100 = growth as untreated, 0 = no growth, -100 = all killed)
Common to all, as to details: 10 µM unless noted

Consider `O=C(/C(=C/c1ccc([N+](=O)[O-])cc1)SCc1ccc(F)cc1)c1ccc(F)cc1`, for which the growth in the assay on HCT-15 colon was 37.2%; in the assay on HT29 colon, 22%; in the assay with SNB-75 CNS, 96.8%; in the assay on SNB-19 CNS, 68.4%; with U251 CNS it was 37.5%; in the assay with PC-3 prostate, 78.3%. Further, the growth was 95.4% in the assay on SK-MEL-5 melanoma; 63.7% in the assay on UACC-62 melanoma; 32% in the assay with LOX IMVI melanoma; 103% with SK-MEL-28 melanoma; 90.4% in the assay on SK-MEL-2 melanoma; 101% with EKVX NSCLC. Moreover, the growth in the assay on SN12C renal was 82.4%; with UO-31 renal, 54.3%; in the assay on TK-10 renal, 79.4%; in the assay on ACHN renal, 91.1%; in the assay with CAKI-1 renal, 75.2%; in the assay with CCRF-CEM leukemia, 7.75% (active). Besides, in the assay with MOLT-4 leukemia, the growth was 21.9%.
In the case of `COC(=O)/C=C1\S/C(=N\NC(=O)c2cc3ccc2/C=C\c2ccc(cc2)/C=C\3)N(c2ccccc2)C1=O`, the growth in the assay with HCT-15 colon is 0.337% (active); in the assay on HT29 colon, -13.1% (active); in the assay on SNB-75 CNS it was 45.7%; in the assay with SNB-19 CNS, 39.9%; in the assay with U251 CNS it was 15.8%; in the assay with PC-3 prostate, -35.9% (active). Moreover, the growth with SK-MEL-5 melanoma is 69.3%; in the assay with UACC-62 melanoma, 25.2%; with LOX IMVI melanoma it was -27.8% (active); with SK-MEL-28 melanoma it was 82.5%; in the assay on SK-MEL-2 melanoma it was 87%; with EKVX NSCLC, 59%. Further, the growth with SN12C renal is 22.5%; in the assay with TK-10 renal, 15.2%; in the assay with ACHN renal it was 49.3%; in the assay on CAKI-1 renal it was 69.3%; with CCRF-CEM leukemia, 13%; in the assay with MOLT-4 leukemia, 3.03% (active).
With `COc1cccc(-c2nc3occn3c2-c2ccnc(NCCCNS(=O)(=O)c3ccc(C(F)(F)F)cc3)n2)c1`, the growth is 85.3% in the assay with HCT-15 colon; 73.5% in the assay with HT29 colon; 103% in the assay with SNB-75 CNS; 105% with SNB-19 CNS; 84.1% with U251 CNS; 75.9% in the assay with PC-3 prostate. For the same compound, the growth was 68.6% with SK-MEL-5 melanoma; 67.3% with UACC-62 melanoma; 87.5% in the assay with LOX IMVI melanoma; 97.5% in the assay with SK-MEL-28 melanoma; 92.3% in the assay with SK-MEL-2 melanoma; 92.8% with EKVX NSCLC. Also, the growth with SN12C renal is 85.4%; in the assay with TK-10 renal, 106%; with ACHN renal, 89.3%; in the assay with CAKI-1 renal, 75.3%; with CCRF-CEM leukemia, 93.9%; in the assay on MOLT-4 leukemia, 69%.
Consider `CCCCC/C=C/C(C)=C/C1CC(C)C/C=C/CCC(O)C(OC(N)=O)CCC(C)CC(O)C(C)C(=O)O1` (stereo unspecified), for which the growth with HCT-15 colon was 89.8%; in the assay with HT29 colon it was 96.9%; in the assay on SNB-75 CNS, 98.9%; in the assay with SNB-19 CNS it was 183%; in the assay on U251 CNS it was 82.1%; in the assay with PC-3 prostate it was 73.7%. The growth is 61.4% with SK-MEL-5 melanoma; 82% in the assay on UACC-62 melanoma; 73.9% in the assay with LOX IMVI melanoma; 85.7% in the assay on SK-MEL-28 melanoma; 92.6% in the assay with SK-MEL-2 melanoma; 91.9% in the assay on EKVX NSCLC. Further, the growth with SN12C renal is 97.2%; with TK-10 renal, 100%; with ACHN renal, 73.1%; in the assay on CAKI-1 renal, 78.9%; with A498 renal, 71.7%.
In the case of `COc1cc2nc(-c3ccc(C(F)(F)F)cc3)cc(OCCCN3CCCC3)c2cc1OC`, the growth was 13.1% in the assay on HCT-15 colon; 20.9% in the assay with HT29 colon; -19% (active) in the assay on SNB-75 CNS; 67.5% in the assay on SNB-19 CNS; 50.6% in the assay on U251 CNS; 41.7% with PC-3 prostate. The growth with SK-MEL-5 melanoma is -18.2% (active); with UACC-62 melanoma it was -25% (active); with LOX IMVI melanoma, -53.1% (active); in the assay with SK-MEL-28 melanoma it was 71.9%; in the assay on SK-MEL-2 melanoma, 49.3%; in the assay on EKVX NSCLC, 65%. The growth was 44.5% in the assay with SN12C renal; 100% with TK-10 renal; 39.1% with ACHN renal; -7.36% (active) with CAKI-1 renal; 38.5% with CCRF-CEM leukemia; 46.2% with MOLT-4 leukemia.
With `CCCCCCNC(=O)Oc1ccc(/C(=C(\C)c2ccccc2)c2ccc(OCCCN(C)C)cc2)cc1`, the growth in the assay on HCT-15 colon was 25.9%; in the assay with HT29 colon, 2.7% (active); in the assay on SNB-75 CNS, 86.8%; with SNB-19 CNS, 80.5%; in the assay with U251 CNS, 67.3%; with PC-3 prostate it was 79.7%. Further, the growth in the assay on SK-MEL-5 melanoma is 92.9%; in the assay on UACC-62 melanoma it was 56.1%; in the assay with LOX IMVI melanoma, 80.2%; in the assay with SK-MEL-28 melanoma it was 88.3%; in the assay with SK-MEL-2 melanoma, 92.3%; in the assay on EKVX NSCLC, 91.1%. Besides, the growth is 80.7% with SN12C renal; 97.9% in the assay with ACHN renal; 94.8% in the assay with CAKI-1 renal; 77.6% with CCRF-CEM leukemia; 62.6% in the assay with MOLT-4 leukemia.
In the case of `COc1ccc(/C=C/c2nc(Nc3ccc(S(=O)(=O)Nc4cc(C)on4)cc3)c3ccccc3n2)cc1`, the growth is 48.8% in the assay with HCT-15 colon; 69.3% in the assay on HT29 colon; 74.7% in the assay with SNB-75 CNS; 83.2% in the assay on SNB-19 CNS; 74.5% with U251 CNS; 74.7% in the assay with PC-3 prostate. Further, the growth in the assay on SK-MEL-5 melanoma was 43.5%; with UACC-62 melanoma it was 17.5%; in the assay on LOX IMVI melanoma it was 31.5%; with SK-MEL-28 melanoma, 91.7%; in the assay with SK-MEL-2 melanoma, 75.8%; in the assay on EKVX NSCLC, 71.6%. For the same compound, the growth is 82.3% in the assay on SN12C renal; 71.5% in the assay on TK-10 renal; 54.2% in the assay with ACHN renal; 49.4% with CAKI-1 renal; 49% in the assay on CCRF-CEM leukemia; 70.6% in the assay with MOLT-4 leukemia.
As for `C[C@@H](Nc1ncnc2ccc(-c3cnc(N)nc3)cc12)c1ccc(F)cc1`, the growth was 88.6% in the assay with HCT-15 colon; 84.9% in the assay on HT29 colon; 69.5% with SNB-75 CNS; 76.1% in the assay on SNB-19 CNS; 80.9% in the assay with U251 CNS; 69.1% with PC-3 prostate. Moreover, the growth in the assay with SK-MEL-5 melanoma is 73.2%; in the assay with UACC-62 melanoma it was 69.2%; in the assay with LOX IMVI melanoma, 78.4%; in the assay with SK-MEL-28 melanoma it was 92.5%; in the assay on EKVX NSCLC, 36.7%; with SN12C renal, 33.9%. In addition, the growth is 35.1% in the assay with UO-31 renal; 21.4% with TK-10 renal; 41.5% in the assay with ACHN renal; 40.6% with CAKI-1 renal; -13.5% (active) in the assay with A498 renal; 95.3% in the assay with CCRF-CEM leukemia.
As to `O=C1Nc2cc(Cl)ccc2/C1=C\c1c(-c2ccc(F)cc2)nc2ccccn12`, the growth with HCT-15 colon is 12.5%; in the assay with HT29 colon, 4.36% (active); with SNB-75 CNS, -16.9% (active); in the assay on SNB-19 CNS, 22.2%; in the assay on U251 CNS, 22.9%; in the assay with PC-3 prostate, 12.8%. In addition, the growth in the assay with SK-MEL-5 melanoma was -10.9% (active); in the assay with UACC-62 melanoma, 10.6%; with LOX IMVI melanoma, 11.1%; with SK-MEL-28 melanoma it was 28.2%; in the assay with SK-MEL-2 melanoma it was 23.7%; in the assay with EKVX NSCLC it was 34.5%. Besides, the growth is 19.1% with SN12C renal; 72.7% in the assay with TK-10 renal; 41% in the assay with ACHN renal; 21.5% with CAKI-1 renal; 7.67% (active) with CCRF-CEM leukemia; -4.44% (active) in the assay on MOLT-4 leukemia.

(Values after PubChem BioAssay (NCI).)
